Test results as given in the supplement of paper PMC6555819.

test system: PPARg:RXRa DBDmut IVT, anti-RXR (DBD mutation: RXRa K156A/R161A, NR concentration 270 nM, RXRa partner concentration 90 nM); assay: PBM binding z-score (relative to random genomic background probes); higher = stronger binding; sequences stand for … in GC…GCGATTGACAGCGTAGAATGAAGG
Method in brief: (§1)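 The probes on custom Agilent 4×180K protein-binding microarrays were double-stranded, with 34-nt variable regions bearing direct-repeat seeds, single-nucleotide variants, half-site ablations and random human genomic background sequences. Incubation lasted 1 h with ligand-free nuclear receptor dimers in PBS pH 7.4, 2% milk, 0.02% Triton X-100, 1 mM DTT, 0.2 mg/mL BSA and 0.4 mg/ml salmon testes DNA. Antibodies against each partner (one per run) detected bound dimers, and fluorescence scans were regression-normalized. Binding z-scores take the random background probes as reference.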

Q: For CGTCCAAGGTCGTAGGAGGTCAGTGAAGACAGAT, which PBM binding z-score is on record?
A: 0.632

Q: How did the PBM binding z-score turn out when TCTGCTAGGTCAACGATGATCAGCTAATCTGCTA was run?
A: 4.26

Q: How did the PBM binding z-score turn out when TCAAATAGGTAAAGGTGAAAGTCGAACGATATGA was run?
A: 3.65

Q: For TCTATTAGTTGATTAGGGCAACTGAAACAGCGGA, which PBM binding z-score is on record?
A: 2.22

Q: Which PBM binding z-score does the source give for AGAATGAGGTAATACGTAGATCAGGGAAGAAAGT here?
A: 3.49

Q: ACTATTAGTTGACTTAGGACAACCGATACGACGC was tested. Which PBM binding z-score did it give?
A: -0.129

Q: With AGTCAAAGTTCAGGACGAAGTAACGTAAAGCACG as the sequence, how does the PBM binding z-score read?
A: -0.478

Q: For TCTTGTAGATCAAGGGTTAAGAAAGCCGAAGCCT, which PBM binding z-score is on record?
A: 1.55

Q: With CGAACTAGGTCGGAACAGGACAGTGAAGGATGAT as the sequence, how does the PBM binding z-score read?
A: 4.12

Q: How did the PBM binding z-score turn out when AGAACGAGGGCAATAAGTTGATAGCACGGGTGGC was run?
A: 3.47

Q: Which PBM binding z-score does the source give for AGAACGATGGCACGCTGAGTTGATAGCAGAGTAG here?
A: -0.571

Q: For GATACAGGGTCAGCTAGAGGACAGAGTATGGAAA, which PBM binding z-score is on record?
A: 1.12

Q: How did the PBM binding z-score turn out when TCATATAGGTAAATGCTAGGTGAAAGTGCGATCT was run?
A: 4.06

Q: How did the PBM binding z-score turn out when GCTAGTTGGTCAGTAAAAGGTCAGACACCGGTCG was run?
A: 0.754

Q: With AGAATGAGGTTACCAAACATCAGGGAAACGCTTG as the sequence, how does the PBM binding z-score read?
A: 4

Q: How did the PBM binding z-score turn out when ACTCGGAAGACAAAGGTCAGAGCTACGCCAGTGA was run?
A: 0.385

Q: Which PBM binding z-score does the source give for ACAGACAGGTTAGTGAAGGTAACTCAGCTGGACG here?
A: 0.174

Q: With TCTATTAGTTGACTAGGGCAACCGAAACAGCGGA as the sequence, how does the PBM binding z-score read?
A: 3.04

Q: With ACTAGCAGGCCAAGTTTGGGTCACTTAAACAAAG as the sequence, how does the PBM binding z-score read?
A: 0.815

Q: Which PBM binding z-score does the source give for CCTACTGGGCCACGAAAGCTCATTGATTCAGTGA here?
A: 5.87

Q: With ACTAGCAGGCCAGGTTTGGGTCACTCAAACAAAG as the sequence, how does the PBM binding z-score read?
A: -0.173

Q: Which PBM binding z-score does the source give for TAGCCTACGTCAGATCGGGCCAGTATACGCTATA here?
A: -1.07

Q: Which PBM binding z-score does the source give for TAGCCTAGGTCATTCAGGGGCCAGTTTAGAAAGC here?
A: 1.47

Q: With CTCGAAAGGTCGTGCTCACGTGAGTATACCAAAC as the sequence, how does the PBM binding z-score read?
A: 0.85

Q: Which PBM binding z-score does the source give for GCTCGGAGGACAAGGTCAGAGCATTGTCCGTAGA here?
A: -0.234

Q: For TAGCCTAGGTCAGATCGGGCAAGTATACGCTATA, which PBM binding z-score is on record?
A: 0.264

Q: How did the PBM binding z-score turn out when CAAACTAGGTCAAGGTCATAGTCGGTTTGTGCCA was run?
A: 8.52

Q: TTACCAAGGTGAAGGTCCTTGATCCCTCTGTAGA was tested. Which PBM binding z-score did it give?
A: 1.64

Q: How did the PBM binding z-score turn out when CGAACGAGGGCATGAGTTGACAGCAAATGCCGAT was run?
A: 2.75

Q: How did the PBM binding z-score turn out when ATCGAAAGGTCGAACGTGAGTATACCCACCCGAA was run?
A: 0.292

Q: With TCTGCTAGGTCAGCTGGTCAGCTAACGAGCTGCC as the sequence, how does the PBM binding z-score read?
A: 2.65

Q: GATACAGGGTCAGCCAGAGGCCAGAGTATGGAAA was tested. Which PBM binding z-score did it give?
A: 1.1

Q: How did the PBM binding z-score turn out when GCTATTAGTTGAAAGGGCAACCCAATGATTCTCG was run?
A: 0.127

Q: How did the PBM binding z-score turn out when GCGACTGGGGCATCAGCAGTTTACCATAACTTAA was run?
A: 3.71

Q: ATATGAAGGTTACATCCGGGTCATTCAGGCTATG was tested. Which PBM binding z-score did it give?
A: 2.04

Q: For CGTCAAAGATCAACTAAGGTAACGTAAAGCACGC, which PBM binding z-score is on record?
A: -0.00407

Q: With AGATTGAGGTTAAGATCAGGGAAACAGAATACAT as the sequence, how does the PBM binding z-score read?
A: 2.1

Q: With GATACAGGGTCAAGGCCAGCGTACGCGTATTGAT as the sequence, how does the PBM binding z-score read?
A: 2.09

Q: Which PBM binding z-score does the source give for AGTACGAGGGCACGCTGAGTTGATAGCAGAGTAG here?
A: 2.66

Q: How did the PBM binding z-score turn out when TGAATGAGGTTAAAGATCCGGGAACGTGGCGTCG was run?
A: 2.22

test system: PPARg:RXRa IVT, anti-PPARg (NR concentration 270 nM, RXRa partner concentration 90 nM); assay: as above
Method in brief: as §1

Q: CGTCCAAGGTCGTAGGAGGTCAGTGAAGACAGAT was tested. Which PBM binding z-score did it give?
A: 1.67

Q: For TCTGCTAGGTCAACGATGATCAGCTAATCTGCTA, which PBM binding z-score is on record?
A: 4.06

Q: With TCAAATAGGTAAAGGTGAAAGTCGAACGATATGA as the sequence, how does the PBM binding z-score read?
A: 3.47

Q: With TCTATTAGTTGATTAGGGCAACTGAAACAGCGGA as the sequence, how does the PBM binding z-score read?
A: 1.45

Q: AGAATGAGGTAATACGTAGATCAGGGAAGAAAGT was tested. Which PBM binding z-score did it give?
A: 0.83

Q: ACTATTAGTTGACTTAGGACAACCGATACGACGC was tested. Which PBM binding z-score did it give?
A: 0.214

Q: For AGTCAAAGTTCAGGACGAAGTAACGTAAAGCACG, which PBM binding z-score is on record?
A: 1.38

Q: For TCTTGTAGATCAAGGGTTAAGAAAGCCGAAGCCT, which PBM binding z-score is on record?
A: 2.33

Q: How did the PBM binding z-score turn out when CGAACTAGGTCGGAACAGGACAGTGAAGGATGAT was run?
A: 3.56

Q: Which PBM binding z-score does the source give for AGAACGAGGGCAATAAGTTGATAGCACGGGTGGC here?
A: 2.3

Q: For AGAACGATGGCACGCTGAGTTGATAGCAGAGTAG, which PBM binding z-score is on record?
A: -0.274

Q: With GATACAGGGTCAGCTAGAGGACAGAGTATGGAAA as the sequence, how does the PBM binding z-score read?
A: 2.33

Q: For TCATATAGGTAAATGCTAGGTGAAAGTGCGATCT, which PBM binding z-score is on record?
A: 3.13

Q: Which PBM binding z-score does the source give for GCTAGTTGGTCAGTAAAAGGTCAGACACCGGTCG here?
A: 1.67

Q: Which PBM binding z-score does the source give for AGAATGAGGTTACCAAACATCAGGGAAACGCTTG here?
A: 3.04

Q: With ACTCGGAAGACAAAGGTCAGAGCTACGCCAGTGA as the sequence, how does the PBM binding z-score read?
A: 1.77

Q: Which PBM binding z-score does the source give for ACAGACAGGTTAGTGAAGGTAACTCAGCTGGACG here?
A: 0.407

Q: TCTATTAGTTGACTAGGGCAACCGAAACAGCGGA was tested. Which PBM binding z-score did it give?
A: 3.38

Q: With ACTAGCAGGCCAAGTTTGGGTCACTTAAACAAAG as the sequence, how does the PBM binding z-score read?
A: 1.34

Q: For CCTACTGGGCCACGAAAGCTCATTGATTCAGTGA, which PBM binding z-score is on record?
A: 5.08

Q: For ACTAGCAGGCCAGGTTTGGGTCACTCAAACAAAG, which PBM binding z-score is on record?
A: 0.446

Q: How did the PBM binding z-score turn out when TAGCCTACGTCAGATCGGGCCAGTATACGCTATA was run?
A: -0.466

Q: For TAGCCTAGGTCATTCAGGGGCCAGTTTAGAAAGC, which PBM binding z-score is on record?
A: 2.77

Q: For CTCGAAAGGTCGTGCTCACGTGAGTATACCAAAC, which PBM binding z-score is on record?
A: 1.55

Q: With GCTCGGAGGACAAGGTCAGAGCATTGTCCGTAGA as the sequence, how does the PBM binding z-score read?
A: 0.996

Q: How did the PBM binding z-score turn out when TAGCCTAGGTCAGATCGGGCAAGTATACGCTATA was run?
A: 1.08

Q: Which PBM binding z-score does the source give for CAAACTAGGTCAAGGTCATAGTCGGTTTGTGCCA here?
A: 8.68

Q: With TTACCAAGGTGAAGGTCCTTGATCCCTCTGTAGA as the sequence, how does the PBM binding z-score read?
A: 2.67

Q: With CGAACGAGGGCATGAGTTGACAGCAAATGCCGAT as the sequence, how does the PBM binding z-score read?
A: 2.11

Q: With ATCGAAAGGTCGAACGTGAGTATACCCACCCGAA as the sequence, how does the PBM binding z-score read?
A: 1.49

Q: How did the PBM binding z-score turn out when TCTGCTAGGTCAGCTGGTCAGCTAACGAGCTGCC was run?
A: 2.82

Q: GATACAGGGTCAGCCAGAGGCCAGAGTATGGAAA was tested. Which PBM binding z-score did it give?
A: 2.63

Q: For GCTATTAGTTGAAAGGGCAACCCAATGATTCTCG, which PBM binding z-score is on record?
A: 0.818

Q: GCGACTGGGGCATCAGCAGTTTACCATAACTTAA was tested. Which PBM binding z-score did it give?
A: 2.93

Q: Which PBM binding z-score does the source give for ATATGAAGGTTACATCCGGGTCATTCAGGCTATG here?
A: 3.33

Q: For CGTCAAAGATCAACTAAGGTAACGTAAAGCACGC, which PBM binding z-score is on record?
A: 0.5

Q: For AGATTGAGGTTAAGATCAGGGAAACAGAATACAT, which PBM binding z-score is on record?
A: 2.29

Q: With GATACAGGGTCAAGGCCAGCGTACGCGTATTGAT as the sequence, how does the PBM binding z-score read?
A: 3.85

Q: AGTACGAGGGCACGCTGAGTTGATAGCAGAGTAG was tested. Which PBM binding z-score did it give?
A: 2.52

Q: Which PBM binding z-score does the source give for TGAATGAGGTTAAAGATCCGGGAACGTGGCGTCG here?
A: 2.41
